# Source: PubChem BioAssay (National Center for Advancing Translational Sciences (NCATS))
# PKM2 act – PKM2 (human) enzyme activation; P14618; purified PKM2, Kinase-Glo ATP luminescence, activation; response scale: 0% is enzyme alone, no compound; Potency, µM (top dose mostly 57.5 µM), for inactives: at the highest dose activation, most hits filed as activators; hit rate 0.34% among 260,000; AID 1631; also: potency is read from the fitted curve at half-maximal effect; % is scaled to controls: 0 for no effect and ±100 for the full control effect; nearly all actives have a fitted effect of over 55% in size
# Target sequence (P14618 whole entry, looked up): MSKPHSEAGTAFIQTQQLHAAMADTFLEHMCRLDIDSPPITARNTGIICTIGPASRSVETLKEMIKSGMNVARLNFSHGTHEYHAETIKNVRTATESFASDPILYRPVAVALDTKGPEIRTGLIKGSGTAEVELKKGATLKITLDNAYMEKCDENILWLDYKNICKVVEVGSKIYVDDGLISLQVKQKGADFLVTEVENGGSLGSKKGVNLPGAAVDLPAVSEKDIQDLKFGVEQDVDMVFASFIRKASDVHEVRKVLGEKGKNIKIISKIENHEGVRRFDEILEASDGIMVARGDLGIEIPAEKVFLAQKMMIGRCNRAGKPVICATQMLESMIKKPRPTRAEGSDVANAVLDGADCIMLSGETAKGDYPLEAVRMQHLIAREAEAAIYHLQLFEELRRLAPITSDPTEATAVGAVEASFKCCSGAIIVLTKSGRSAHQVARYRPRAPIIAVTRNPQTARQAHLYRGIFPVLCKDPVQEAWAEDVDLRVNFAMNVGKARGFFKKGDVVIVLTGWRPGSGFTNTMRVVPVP
#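 Purified hPK-M2 (>95%) run at intermediate activity with 0.1 mM ADP and 0.5 mM PEP in 50 mM imidazole pH 7.2, KCl, MgCl2; 1 h room temperature. ATP formed read by Kinase-Glo luminescence; normalized to uninhibited and no-enzyme controls.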
# IL-2 act – activators of IL-2 | IL-2 activation reporter assay, cell-based qHTS; stimulated with anti-CD3/CD4/CD28 beads; in transgenic mouse T cells | activation, % (series mostly up to about 46 µM) | hit rate 0.065% among 360,000 | AID 652025; in the data active = activation above about 50%; inconclusive = mostly about 30% to 49%; also: 0% is about no effect
#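 Unstimulated transgenic mouse T cells, 750 per well, received compound and, after 60 minutes, anti-CD3/anti-CD4 bead plus anti-CD28 stimulation. EGFP and DsRed were quantified after 18 hours.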
# Vif-APOBEC3G blk – inhibitors of Vif-APOBEC3G interaction; HeLa A3G-eYFP + Vif (tagged APOBEC3G with the HIV-1 protein that degrades it), YFP fluorescence, overnight; Potency, µM (top dose mostly 46.1 µM), for inactives: at the highest dose activity, negative = active, actives largely listed as inhibitors; hit rate 0.076% among 410,000; AID 602310; also: potency is read from the fitted curve at half-maximal effect; % is scaled to controls: 0 for no effect and ±100 for the full control effect; nearly all actives have a fitted effect of over 60% in size
#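 Read-out is eYFP fluorescence (Ex 488/Em 500-530) from Vif-expressing HeLa A3G-eYFP cells; more signal means A3G escaped Vif-mediated degradation. Cells plated overnight, compound pinned in, incubated overnight at 37 deg C.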
# Vif-A3F inh – Vif-A3F binding inhibition. HeLa A3F-eYFP + Vif (tagged APOBEC3F with the HIV-1 protein that degrades it), YFP fluorescence increase. AID 602313. hit rate 0.2% among 390,000. Potency, µM (highest dose often 46.1 µM), inactives show top-dose activity, negative = active; also: potency is read from the fitted curve at half-maximal effect; % of control where 0% means no effect; nearly all actives have a fitted effect of over 65% in size
#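 HeLa cells stably expressing Vif plus C-terminally eYFP-tagged A3F were seeded, incubated overnight at 37 deg C, dosed with compound, incubated overnight again at 37 deg C. Yellow fluorescence (Ex 488/Em 500-530) reported blocked Vif-mediated A3F-eYFP degradation.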
# Starred values were filed as active, the others as inactive; ? = inconclusive; . = no result shown; ! = not active in a repeat. Shown are actives, neighbours in structure and some others; about 0.53% of the full set was active somewhere. Unless noted, calls follow the shape of the dose curve; as a rule, active = well fitted curve in the direction sought with a large enough effect; inconclusive = small, poorly fitted or top-dose-only effect, or another doubt; inactive = no such curve, though single readings can be large; an effect the other way counts as inactive or inconclusive.
SMILES,PKM2 act,IL-2 act,Vif-APOBEC3G blk,Vif-A3F inh
Fc1cccc2sc(Nc3nnc(-c4ccccc4)o3)nc12,-5%,1,-11%,-17%
Cc1ccc(N=C2NC(=O)/C(=C/c3cn(C)c4ccccc34)S2)cc1C,0%,12,8.9µM*,?
CCCCN(C)CCCNC(=O)Cn1ncc2c3ccccc3n(Cc3cccc(Cl)c3)c2c1=O,.,.,-4%,-27%
COc1ccc(-c2noc(-c3ccc(NCCc4ccccc4)c([N+](=O)[O-])c3)n2)cc1OC,.,.,3%,-9%
CCOc1ccc2c(c1)S/C(=C\c1cccs1)C(=O)N2,0%,60*,?,?
O=C(OCC12CC3CC(CC(C3)C1)C2)c1ccc(NCc2cc(O)ccc2O)cc1,.,-1,-15%,22µM*
COc1cc2c(NC3CCN(C)CC3)nc(N3CCCN(C)CC3)nc2cc1OCC1CCCCN1 (stereo unspecified),.,.,2%,.
c1ccc(CCNc2c3c(nc4ncnn24)CCC3)cc1,25µM*,-2,-1%,0%
Cc1ccc2[nH]c(=O)c(C(c3nnnn3C(C)(C)C)N3CCN(C(=O)c4ccco4)CC3)cc2c1 (stereo unspecified),25µM*,-1,1%,3%
COc1cccc(OC)c1OCc1cc(C2C3CCCC=C3C(C#N)=C(N)C2(C#N)C#N)c(C)cc1C (stereo unspecified),4.5µM*,2,-18%,-3%
COc1ccc(C2=CC(c3ccc(C)cc3)n3nnnc3N2)cc1 (stereo unspecified),-10%,2,-17%,1%
CCOC(=O)c1cc(CC)sc1N1C(=O)CC(Sc2ncccc2C(=O)O)C1=O (stereo unspecified),5%,-2,0%,0%
Fc1ccccc1CNc1nc(-c2cccnc2)nc2ccccc12,.,0,2%,-5%
Nc1nc2ccc(O)cc2s1,3%,0,2%,3%
CCOC(=O)c1ccc(NC(=O)CSc2cn(CC(=O)N3CCCC3)c3ccccc23)cc1,.,.,10%,0%
Cc1ccc(/C=C/C(=O)Nc2sc(C)c(C)c2C(=O)OC(C)C)o1,16µM*,0,-6%,7%
Cc1[nH]nc(SCC(=O)Nc2cccc(O)c2)c1[N+](=O)[O-],10µM*,0,9%,0%
COc1ccc(C(=O)Nc2nc3nc(C)c(Cc4ccccc4)c(=O)n3[nH]2)cc1OC,.,.,5%,0%
CCOc1ccc(-n2nnc3c(=O)n(CC(=O)Nc4cc(C)on4)cnc32)cc1,16µM*,1,2%,8%
S=c1[nH]cnc2sc(-c3ccccc3)cc12,-11%,-1,-4%,5.6µM*
NS(=O)(=O)c1ccc2nc(NC(=O)COc3ccc(Cl)cc3Cl)sc2c1,.,.,-22%,-6%
CN1/C(=C\C=C(C#N)C#N)C(C)(C)c2ccccc21,-16%,143*,-2%,11µM*
CC(=O)c1ccc(NC(=O)CSc2nnc(-c3ccncc3)n2C2CC2)cc1,.,-2,2%,-7%
Cc1nnc(N2C(=O)c3cccc4c([N+](=O)[O-])ccc(c34)C2=O)s1,0%,-1,?,28µM*
O=C1Nc2ccccc2Oc2cc([N+](=O)[O-])ccc21,.,-1,-8%,?
SMILES,PKM2 act,IL-2 act,Vif-APOBEC3G blk,Vif-A3F inh
CCNc1ccc(Br)cc(C(=O)/C=C/c2ccc(Cl)cc2)c1=O,14%,2,?,?
O=C1C=CC(=O)N1CCNc1ncc(C(F)(F)F)cc1Cl,18µM*,-4,?,17%
COC(=O)c1ccc2nc(-c3ccco3)c(Cc3ccc(OC)cc3C)n2c1,.,2,?,.
CCC(C)NC(=O)C1CCN(S(=O)(=O)c2ccc3c(ccn3CC)c2)CC1 (stereo unspecified),.,.,0%,-3%
Clc1ccccc1Cn1nnc2c(N3CCCC3)ncnc21,16µM*,-1,-11%,0%
Cc1ccc(NC(=O)/C=C/c2ccc([N+](=O)[O-])s2)cc1,-5%,4,3.2µM*,7.9µM*
CCn1c(SCC(=O)N/N=C/C=C\c2ccco2)nc2ccccc21,?,-4,-20%,-11%
CCOc1ccc(CNC(=O)C(C)n2ncn3cccc3c2=O)cc1 (stereo unspecified),.,.,-1%,-5%
CN(C)c1ccc(/C=C2\SC(N3CCCCC3)=NC2=O)cc1,-5%,8,?,22µM*
O=S(=O)(Nc1nc2n(n1)C(c1ccccc1)C=C(c1ccc(Cl)cc1)N2)c1ccccc1 (stereo unspecified),.,.,?,22µM*
CCOc1ccc2c(c1)s/c(=N\S(=O)(=O)c1ccc(OC)cc1)n2C(F)F,1.6µM*,-1,2%,3%
C/C=C\C=C\C(=O)N1CC2(CC(c3cccc(NC(=O)CC)c3)=NO2)C[C@H]1C(N)=O (stereo partly specified),7.9µM*,-2,5%,-2%
Cn1cnnc1SCC(=O)N1N=C2/C(=C/c3ccco3)CCCC2C1c1ccco1 (stereo unspecified),28µM*,0,6%,4%
CCCN(C(=O)c1cc2c(s1)-c1ccccc1OC2)c1ccc(C(C)C)cc1,.,.,-2%,-2%
CCN1C(=O)N/C(=C/c2ccc(C)o2)C1=O,?,-1,-7%,0%
Cc1nc(-c2ccc(S(=O)(=O)Nc3cccc(Cl)c3)cc2)co1,7.9µM*,-1,1%,1%
CCCCCCCCOc1ccc(C2CC(=O)NC2=O)cc1 (stereo unspecified),0%,-1,0%,11%
CNC(=O)C1CCC(Cn2c(=O)c3sccc3n(CC(=O)NCc3ccccc3)c2=O)CC1 (stereo unspecified),.,.,1%,2%
CC1CCN(C(=O)C(C)Sc2nc(-c3ccccc3)cc(C(F)(F)F)n2)CC1 (stereo unspecified),4%,-1,20µM*!,-4%
Fc1ccc(CNc2nc3ccc(Cl)cc3n3nnnc23)cc1,.,.,-12%,7.9µM*
CCc1ccccc1NC(=O)CCNS(=O)(=O)c1ccc2c(c1)CCN2C(=O)C1CC1,.,.,-3%,-1%
COc1ccc(C(CC(=O)NCc2ccccc2)N2Cc3ccccc3C2=O)cc1 (stereo unspecified),.,.,4%,4%
CN1/C(=C\C=C(/C#N)C(=O)Nc2ccc(Cl)cc2)C(C)(C)c2ccccc21,-2%,1,7.1µM*,?
Cn1c2ccccc2c2nnc(SCCOc3ccccc3)nc21,.,.,0%,.
O=C(O)c1ccccc1N/N=C/c1c(Sc2nnnn2-c2ccccc2)nc2ccccn2c1=O,-24%,15,?,-973%
O=C(Nc1ccc(Cl)cc1Cl)c1cnn2c1NC(=C1CC1)C=C2C(F)F,.,.,0%,.
CCOC(=O)c1cc(OC(=O)c2ccc(OC)c(OC)c2)n(-c2ccccc2)n1,.,.,-2%,2%
Cc1cc(C)c2cc3c(N)c(C(=O)N4CCc5ccccc5C4)sc3nc2c1,2%,0,?,?
CCCOC(=O)/C(=C\c1ccc([N+](=O)[O-])o1)NC(=O)c1ccccc1,-3%,0,?,7.1µM*
COc1ccccc1NC(=O)CSc1nn2c(=O)c(C)nnc2s1,-2%,1,2%,-4%
